# ChEMBL document CHEMBL3988442, “University of Dundee, Small-Polar-MMV Screening Library” (2021)
# About 13,000 (27%) of roughly 48,000 compounds showed an effect of 50% or more. The list shows a part of the results.
# Test system: Wolbachia pipientis
# Assay: Anti-Wolbachia Cell-Based Screen
# Type: functional
# Parameters: scale not given: in the data most compounds retested in dose-response had high values
# Settings: 5 µM
row,Compound,Percent Effect [%]
1,CCC(CC)C(=O)N1CCC2(C1)CN(c1ccccc1)C(=O)CN2C.O=C(O)C(F)(F)F (configuration not stated),-2.96
2,O=C(c1ccccn1)N1CCc2c(nc(-c3ccncc3)[nH]c2=O)C1,-0.04653
3,Cc1nccn1-c1cncc(C2CCCN2Cc2cccnc2)n1 (configuration not stated),117.3
4,Cc1ocnc1C(=O)N(C)[C@@H]1CC[C@@H](n2ccnc2C)[C@@H]1O,115
5,CC[C@H](C)[C@H](N)C(=O)Nc1nc(-c2cnc(N3CCOCC3)nc2)cs1,101.5
6,N#CCCN(Cc1cccnc1)C(=O)c1ccc(OCC2CC2)cc1,-3.781
7,O=C1CN(c2ccc(CNC(=O)NCCO)cc2)CCN1,104.3
8,O=C(COc1ccc(F)cc1)N1CCO[C@H]2[C@@H](OCC3CC3)CC[C@@H]21,107
9,CNS(=O)(=O)CCCN1CCCC1c1cc(C)on1 (configuration not stated),-6.242
10,Cc1ccsc1C(=O)N1CCC2(CC1)C(=O)N(C)CCN2CC1CC1.O=C(O)C(F)(F)F,98.73
11,CNc1cncc(C2CCCN(S(C)(=O)=O)C2)n1 (configuration not stated),-7.969
12,CN(CCCc1cnn(C)c1)C(=O)Nc1cccc2[nH]nnc12,-5.738
13,COC(=O)c1ccc(CNC(=O)Cc2csc(C(C)=O)c2)cc1,12.04
14,COc1cccn(CC(=O)N(C)CCC2CCOCC2)c1=O,-97.94
15,CCc1nnc(CN(C)Cc2cccc(C(=O)Nc3cnn(C)c3)c2)o1,-6.481
16,CN(Cc1ccc(F)cc1)CC1(O)CCN(C(=O)c2ccccn2)C1 (configuration not stated),129.8
17,COc1ccccc1-c1nc(C(=O)N2CCOCC2)n2ccncc12,98.47
18,CC(C)(C#N)C(=O)N1CCCC(c2cc(C(F)(F)F)[nH]n2)C1 (configuration not stated),-7.065
19,CN(Cc1ccccn1)C1COC2(CCN(Cc3nccs3)CC2)C1 (configuration not stated),-7.584
20,COc1ccccc1CNC(=O)N1CCCC(c2nncn2C)C1 (configuration not stated),-1.227
21,CCn1c(C2CCCN(Cc3ccc4ccccc4n3)C2)nn(C)c1=O (configuration not stated),31.19
22,COC1CCN(C(=O)CC(C)(C)C)CC(=O)N(C)c2ccccc21 (configuration not stated),108.9

row,Compound,Percent Effect [%]
1,CCNc1ncc(C(=O)Nc2nnc(N3CCCCC3)[nH]2)s1,22.13
2,CC(=O)N1CCc2ccc(S(=O)(=O)N3CCCCC3C)cc21 (configuration not stated),-39.69
3,O=C(c1cnccn1)N1C[C@@H]2OCC(=O)N(CC3CCCCC3)[C@@H]2C1,-4.007
4,CCC[C@@H]1CN(Cc2cc(OC)c3c(c2)OCO3)C[C@H]1C(=O)O,0.814
5,COCCc1noc(CN2CCN(c3ccc(OC)cc3)C(=O)C2C)n1 (configuration not stated),97.33
6,COCC(C)Nc1ccc(-c2nc(Cc3ccc(F)cc3)no2)cn1 (configuration not stated),-40.71
7,COCCCNC(=O)Nc1cc(-c2ccccc2C)nn1CCO,-5.534
8,CCOC1COC2(CCN(Cc3ccco3)CC2)C1.O=C(O)C(F)(F)F (configuration not stated),-20.65
9,COc1cccc(OCC2CCCN(C3CCN(C(C)=O)CC3)C2)c1 (configuration not stated),-9.945
10,O=C(O)C1(Oc2ccccc2)CCN(c2ccncc2)CC1,-10.06
11,O=C(O)C(F)(F)F.O=C(O)C(F)(F)F.c1cnn(Cc2cnc3n2CCN(CC2CCCCC2)C3)c1,-2.959
12,O=C1Nc2ccccc2/C1=C1\CCCCCN1,122.1
13,Cc1nc(CCNC(=O)NCc2cccc(N(C)C)n2)cs1,98.24
14,COCCNC(=O)Nc1cc2c(cc1SC)OCCO2,8.638
15,CC(=O)c1cc(Br)cc(F)c1OCC(=O)NC1CC1,100.7
16,Cc1noc(C)c1CNCC1CCN(CC(O)c2ccccc2)CC1 (configuration not stated),0.6409
17,O=C1CCCc2nccc(-c3ccccc3)c21,-3.137
18,CN(Cc1cnc(N)nc1)C(=O)C1CCN(C(=O)C2CCCC2)CC1,-2.189
19,CC(C)N1CCC(CC(=O)NC(C(=O)O)c2cccc(F)c2)CC1 (configuration not stated),-7.789
20,CCOc1ccc(NC2CCN(C3CC3)C2=O)cn1 (configuration not stated),-7.266
21,CN(Cc1ccncn1)C(=O)c1cccc(CCC(C)(C)O)c1,-19.37
22,CC(C)(C)C(=O)Cn1nc(C2CC2)cc(C(F)(F)F)c1=O,3.486

row,Compound,Percent Effect [%]
1,CCN(C(=O)CS(=O)(=O)Cc1cc(Cl)c2c(c1)OCCCO2)C1CC1,3.578
2,CC(C)NC(=O)CCNC(=O)CCc1cc(Br)cs1,-10.2
3,COc1ccc([C@@H]2CN(C(=O)CCc3cc(Cl)no3)C[C@H]2N(C)C)cc1,-5.122
4,CCc1noc(C2CCCCN2C(=O)c2ccoc2C)n1 (configuration not stated),16.06
5,CC(=O)NC1CCN(c2ccc(C#N)cc2C(F)(F)F)CC1,29.91
6,CCS(=O)(=O)CCSc1ccc(Cl)cc1,82.02
7,O=c1cc(CN2CCC(CCc3ccc(O)cc3)CC2)[nH]c(=O)[nH]1,-18.62
8,CCOC1CCN(C(=O)c2cnn(-c3ccccc3Cl)c2)CC1,-5.801
9,CNCc1cn(CC2CCN(CC(C)(C)CN3CCCC3)CC2)nn1,-11.44
10,O=C(Cc1cccc(F)c1F)NS(=O)(=O)c1ccc(Cl)cn1,3.295
11,CCc1cccc2cc(CNCCOC)c(=O)[nH]c12,77.28
12,CCOCCCNc1nc2c(s1)c(C)nn2C,6.024
13,O=C1NCCCCC1Sc1nnc(C2CC2)n1C1CC1 (configuration not stated),-22.11
14,O=C(c1cc(Br)ccc1-n1cnnn1)N1CCCCC1,184.2
15,CC(C)n1cnnc1Cn1c(=O)ccc2ccccc21,-18.72
16,O=C(Cc1ccon1)Nc1cncc(Br)c1O,-6.673
17,O=C(O)C(F)(F)F.O=C(c1ccsc1)N1C[C@H]2CN(Cc3cccnc3)C(=O)[C@H]2C1,-7.854
18,Cc1ncc2c(n1)CN(CC(O)COc1ccc(C#N)cc1)CC2 (configuration not stated),-6.644
19,CCCN(Cc1ccccc1C)C(CC)CO (configuration not stated),3.002
20,Cc1ncc(CN(C)CCO)c2cc(C(=O)c3ccc(Br)cc3)oc12.Cl,142.2
21,CCC(C)N(Cc1sccc1C)C(=O)c1ccc(S(C)(=O)=O)cc1 (configuration not stated),114.6
22,CS(=O)(=O)CCC(=O)NC1CC(c2cccc(Cl)c2)C1 (configuration not stated),-6.793

row,Compound,Percent Effect [%]
1,Cc1ccc(-c2nnc(CNC(=O)c3cccnc3)o2)cn1,101.6
2,COC(=O)CN(Cc1ccccc1C)C(=O)CCCNC(=O)C1CC1,-13.3
3,Cc1ccn(-c2ccccc2NCc2ccccn2)n1,5.866
4,Cc1ccc(-c2cn[nH]c2C2CCCN(c3nccc(N)n3)C2)cc1 (configuration not stated),6.644
5,O=S(=O)(Nc1cnn(C2CCOCC2)c1)c1ccc(F)c(F)c1,-11.58
6,CC(=O)N(Cc1ncc(C)o1)C1CCN(CCCc2cnn(C)c2)C1 (configuration not stated),5.261
7,CCc1nc(C(=O)N2CCCC2)nn1-c1ccccc1Cl,13.32
8,CCN(CC)C(=O)c1cc(-c2cccc(Cl)c2)no1,-14.84
9,Cc1ccccc1NC(=O)N1CC[C@@H]2CN(C)S(=O)(=O)[C@@H]2CC1,-6.47
10,CNS(=O)(=O)c1cccc(C(=O)N(C)Cc2ccsc2)c1,124.1
11,COc1coc(C(=O)Nc2nc(-c3ccncc3)cs2)cc1=O,126.8
12,Cc1ccc(N2CCCC(NCc3cc(C)on3)C2)nn1 (configuration not stated),114.3
13,Cc1ccc(CNCC2CCCN2c2cccnn2)s1 (configuration not stated),110.2
14,COc1c(NC(=O)N(C)CCOc2ccccc2)c(C)nn1C,-49.81
15,Cc1nc(C(=O)N2CCCCC2c2ccc(CN(C)C)cc2)c(C)o1 (configuration not stated),-1.477
16,Cc1ccsc1CN(CCN(C)C)C(=O)c1ccccc1C#N,-7.458
17,O=C(O)C(F)(F)F.O=c1ccc2c(n1CC1CCOCC1)CCN(Cc1ccoc1)CC2,125.5
18,O=C(COCC1CC1)Nc1cc(-c2ccc(Br)s2)n[nH]1,-5.562
19,Cc1ccccc1-n1cnnc1SCC(=O)NCC1CCCO1 (configuration not stated),6.164
20,Cc1ccc(F)c(C(=O)NC2CCC(N3C(=O)CCC3=O)CC2)c1 (configuration not stated),-6.109
21,CCN(CCC(F)(F)F)S(=O)(=O)c1cccc(F)c1C#N,-15.21
22,COCCNC(=O)[C@H]1C[C@@](CC(C)C)(C(=O)O)N(C)[C@H]1c1cccnc1,-5.7

row,Compound,Percent Effect [%]
1,CC(O)CN1CCN(Cc2coc(-c3ccccc3)n2)CC1 (configuration not stated),-18.93
2,Cc1cc(F)ccc1NC(=O)Cn1cc(C(=O)O)ccc1=O,-9.145
3,O=C1N(c2cccc(Cl)c2)Cc2nc(=O)n(Cc3cccc(F)c3)n21,-1.382
4,O=C(NCc1cc(-c2ccccc2)no1)NCC1CCCO1 (configuration not stated),63.77
5,CCn1cc(NC(=O)NC(CO)Cc2c[nH]c3ccccc23)cn1 (configuration not stated),-9.205
6,CC(C)NC(=O)NC[C@H]1OC[C@@H](NCc2ccc(F)cc2)[C@@H]1O,8.979
7,Cc1cc(NS(=O)(=O)c2c[nH]c3ncccc23)no1,-5.183
8,CCC(=O)NCc1cc(C2CC2)n(C2CCCC2)n1,-1.631
9,COc1ccccc1OCc1cc(C(=O)N2CCN(C(C)=O)CC2)n[nH]1,-25.23
10,CN(C)c1ncc(CNS(=O)(=O)c2cccc3ccccc23)n1C,5.382
11,COc1cccc2cc(CNCc3ccnc(N(C)C)c3)oc12,97.53
12,CN1CCC2(COCCN(Cc3cccc(C#N)c3)C2)C1.O=C(O)C(F)(F)F.O=C(O)C(F)(F)F (configuration not stated),-6.492
13,Cc1ccccc1C1CCCN1C(=O)CN1CC2(CCNCC2)OC1=O (configuration not stated),-3.464
14,Cc1ccc(-c2ccnc(N[C@H]3COC[C@@H]3N3CCCC3)n2)c(C)n1,-11.11
15,O=C(O)CC(O)(CC(=O)O)C(=O)O.c1cnc2[nH]nc(C3CCN(Cc4ccsc4)CC3)c2c1,113.3
16,N#CCC(=O)NCc1nnc2n1CCN(Cc1ccsc1)C2,-8.086
17,N#Cc1cccc(S(=O)(=O)NC(=O)CCOCC(F)(F)F)c1,2.733
18,CC1CCN(C(=O)CCN2Cc3ccccc3C[C@H]2C(N)=O)C1 (some centres not stated),-2.608
19,C[C@H](O)CNc1cc(-c2ccccc2)ncn1,111.5
